# E coli Lon inh: inhibits E. coli Lon protease | inhibition, % at 7.94 µM | purified E. coli Lon protease, fluorescence polarization | hit rate 0.42% among 360,000; in the data active = inhibition above about 13%, passing the limit was not always enough;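 also: 0% = enzyme with probe and DMSO and 100% = no enzyme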
# Target sequence (P0A9M0 whole entry, looked up): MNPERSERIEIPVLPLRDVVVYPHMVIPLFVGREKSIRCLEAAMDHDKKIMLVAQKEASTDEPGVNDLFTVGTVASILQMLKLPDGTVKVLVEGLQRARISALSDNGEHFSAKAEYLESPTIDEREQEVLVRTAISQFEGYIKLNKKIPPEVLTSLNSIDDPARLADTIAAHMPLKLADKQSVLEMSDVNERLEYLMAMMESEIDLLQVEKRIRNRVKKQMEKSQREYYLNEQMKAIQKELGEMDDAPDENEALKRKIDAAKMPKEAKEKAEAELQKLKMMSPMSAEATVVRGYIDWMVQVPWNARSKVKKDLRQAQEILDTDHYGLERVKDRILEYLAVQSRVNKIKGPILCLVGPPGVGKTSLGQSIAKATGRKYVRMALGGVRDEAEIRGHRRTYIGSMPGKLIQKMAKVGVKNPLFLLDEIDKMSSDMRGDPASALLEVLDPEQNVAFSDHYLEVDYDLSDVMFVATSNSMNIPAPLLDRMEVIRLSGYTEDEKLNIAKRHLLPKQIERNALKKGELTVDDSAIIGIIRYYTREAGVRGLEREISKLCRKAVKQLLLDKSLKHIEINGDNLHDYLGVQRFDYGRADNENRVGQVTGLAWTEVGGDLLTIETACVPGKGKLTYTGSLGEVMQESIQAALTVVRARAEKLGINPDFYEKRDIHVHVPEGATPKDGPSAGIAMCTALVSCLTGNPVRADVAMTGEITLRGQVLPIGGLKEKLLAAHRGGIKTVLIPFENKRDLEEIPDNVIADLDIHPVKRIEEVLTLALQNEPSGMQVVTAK
# Keap1-Nrf2 PPI: inhibitors of human Keap1-Nrf2 protein-protein interaction; Q14145; Keap1 Kelch-Nrf2 peptide fluorescence polarization, 1536-well; inhibition, % at 9.4 µM; hit rate 0.15% among 340,000; in the data active = inhibition above about 12%;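 also: human Keap1 Kelch domain with fluorescein labeled Nrf2 9mer peptide probe; 0% = neutral control wells and 100% = peptide positive control; higher means more block of Keap1 binding to Nrf2 peptide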
# C-LANA FP: blocks KSHV LANA C-terminal domain binding to DNA. MBP-C-LANA/FAM-LBS DNA binding, fluorescence polarization. inhibition, % at 9 µM. hit rate 0.078% among 340,000. AID 504423;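 active = highest replicate inhibition at or above 60% at 9 µM, even if other replicates fall short; inactive = all replicates below 60% inhibition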;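 also: 0% = neutral control wells and 100% = 4 µM acridine orange control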
# MCL1 BIM primary: MCL1-BIM-BH3 interaction inhibition (human). hit rate 0.68% among 320,000. AID 2057. GST-MCL1 / FITC-Bim-BH3 fluorescence polarization. inhibition, % at 10.9 µM;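 active = inhibition above the mean inhibition of all tested compounds plus 3 SD, set per campaign, cut at about 40% in these data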;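 also: 0% = DMSO wells and 100% = unlabeled Bim-BH3 peptide control; higher means more loss of mP so more displacement of Bim peptide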
# Bcl-xL primary: Bcl-xL (human) inhibition | GST-Bcl-xL / FITC-Bim BH3 peptide fluorescence polarization | AID 2129 | hit rate 0.7% among 320,000 | Q07817 | inhibition, % at 10.9 µM;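 active = inhibition above the mean of all tested compounds plus 3 SD, cutoff set per campaign, cut at about 30% in these data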;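 also: 0% = DMSO wells and 100% = unlabeled Bim-BH3 peptide competitor; inhibitors lower millipolarization by displacing the labeled peptide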
# GLD-1 RNA inh: GLD-1-TGE RNA interaction inhibition (C. elegans) | Q17339 | purified GLD-1 + fluorescein TGE RNA, fluorescence polarization | inhibition, % at 5.96 µM | hit rate 0.44% among 320,000;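 active = percent inhibition above a per-plate cutoff, the plate mean of test compounds plus 3 SD, cut at about 30% in these data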;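 also: 0% = DMSO wells with GLD-1 and probe and 100% = wells lacking GLD-1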
# Keap1 TSA: binders of human Keap1 Kelch domain; shares compounds with Keap1-Nrf2 PPI; Keap1 Kelch thermal shift, delta Tm; hits give high values; max delta Tm, degrees C; hit rate 8% among 400; AID 651823; in the data active = max delta Tm above about 0.48 degrees C
# Sypro dye melt: shifts Sypro Orange melt without protein, a false positive; shares compounds with Keap1-Nrf2 PPI; Sypro Orange dye-only thermal melt, no protein, delta Tm; top dose 26 µM; delta Tm, degrees C (no concentration beside the values); 140 tested, under 10 active; AID 651858;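 active = at highest dose tested, delta Tm positive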
# E coli Lon conf: confirmation of E. coli Lon protease inhibitors | inhibition, % at 7.94 µM | purified E. coli Lon, fluorescence polarization | AID 602230 | shares compounds with E coli Lon inh | hit rate 31% among 1,400; in the data active = inhibition above about 16%;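 also: 0% = enzyme with probe and DMSO and 100% = no enzyme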
# * = called active by the depositor; · = no result shown; + = active, no number. A selection: hits, their analogues and other compounds. The true share with any hit is near 1.3%.
SMILES,E coli Lon inh,Keap1-Nrf2 PPI,C-LANA FP,MCL1 BIM primary,Bcl-xL primary,GLD-1 RNA inh,Keap1 TSA,others
Cn1c(SCC(=O)c2cc(Cl)c(Cl)s2)nnc1-c1ccco1,-1,32*,19,7,10,-5,-0.2,
CCN(C(=O)c1cc(OC)c(OC)c(OC)c1)C1CCCCC1,-1,·,·,·,·,·,·,
O=C(CNC(=O)c1cccc(F)c1)N/N=C/C=C/c1ccccc1,17*,-6,-1,1,2,-4,·,E coli Lon conf=3
C=CCOc1ccccc1CNc1ccc2[nH]c(=O)[nH]c2c1,25*,-8,-1,1,7,-3,·,E coli Lon conf=-3
Cc1cc2nc3c(=O)n(C4CCCCC4)c(=O)[nH]c3nc2cc1N,75*,48*,97*,·,·,·,-0.03,Sypro dye melt=-25;E coli Lon conf=115*
C[N+](C)(C)CC(=O)N/N=C/c1c2ccccc2cc2ccccc12,9,3,-4,9,12,-18,·,
CSc1ccc(CN2CCC(N3CCC(C(=O)NC4CC4)CC3)CC2)cc1,-8,·,·,·,·,·,·,
Cc1cc(C)c2nc3sc(C(=O)N4CCOCC4)c(N)c3cc2c1,-7,14*,-1,3,2,-1,-0.17,
Cc1ccn2c(CC(C)(C)C)c(-c3ccc(F)cc3)nc2c1,6,·,·,·,·,·,·,
S=c1[nH]nc(-c2ccccn2)n1/N=C/c1ccccc1,-13,-2,0,-13,-11,1,·,
Cn1nccc1-c1ccc(C(=O)NCc2ccc(Cl)cc2)c2occc12,4,·,·,·,·,·,·,
CCN(CC)c1ccc(C2Nc3cccc4cccc(c34)N2)cc1,-13,26*,25,6,4,1,-0.02,
N=c1c(C(=O)NCc2ccc(F)cc2)cc2c(=O)n3ccccc3nc2n1Cc1cccnc1,-12,13*,23,39,41*,3,-0.04,Sypro dye melt=-23
O=Nc1c(O)[nH]c2ccc(Cl)c(Cl)c12,2,3,-1,·,·,·,·,
CNC(=O)c1ccc(NC(=O)CC23CC4CC(CC(C4)C2)C3)cc1,6,-2,0,-9,4,-3,·,
CC1CCN(S(=O)(=O)c2ccc(NC(=O)[C@@H]3CCCN3C(=O)c3cccs3)cc2)CC1,-2,-6,0,-13,-12,3,·,
CCCN1C(=O)c2ccccc2NC1c1ccc(Cl)c(Cl)c1 (stereo unspecified),-7,5,0,1,0,15,·,
Cn1c(-c2ccc(F)cc2)cnc1SCC(=O)N1CCCc2ccccc21,19*,-6,0,-9,4,3,·,E coli Lon conf=2
CN1CCc2c(sc(NC(=O)c3ccc(C(=O)c4ccccc4)cc3)c2C(N)=O)C1,45*,-2,1,-9,-6,-6,·,E coli Lon conf=-46
COC(=O)C1=C(C)Nc2nc(SCc3ccccc3)[nH]c(=O)c2C1c1cccs1 (stereo unspecified),-3,-2,1,6,6,5,·,
Cn1c(=O)c(=O)n(C)c2cc(S(=O)(=O)CCC(=O)NCc3ccccc3)ccc21,3,0,1,2,1,1,·,
COc1ccc(NC(=S)N2CCN(Cc3ccc(C)cc3)CC2)cc1,-3,26*,-1,2,8,1,-0.07,Sypro dye melt=-30
COCCCNc1nc(N)c([N+](=O)[O-])c(Nc2cc(OC)ccc2OC)n1,0,38*,16,2,4,1,-0.08,
CC(=O)Nc1ccc(NC(=O)c2ccccc2-n2cnnn2)cc1,-1,-3,2,·,·,·,·,
COc1ccc(C2Nc3cccc4cccc(c34)N2)cc1Br,-6,-3,0,14,10,1,·,
SMILES,E coli Lon inh,Keap1-Nrf2 PPI,C-LANA FP,MCL1 BIM primary,Bcl-xL primary,GLD-1 RNA inh,Keap1 TSA,others
CCCCN(C(=O)CC1CCCCC1)c1c(N)n(CC(C)C)c(=O)[nH]c1=O,-10,50*,·,-9,-3,-7,-0.14,
O=C1CCn2c1c(O)c1ccccc1c2=O,37,19*,31,·,·,·,-0.07,Sypro dye melt=-31
COc1ccc(NC(=O)CC(C)n2ccnc2)cc1 (stereo unspecified),3,-1,-3,-1,1,3,·,
Cc1ccc(NC(=S)N2CCN(Cc3ccccc3)CC2)cc1,2,1,0,14,2,-5,·,
CC(C)(C)OC(=O)C[C@@H]1C/C=C\C[C@H](CC(=O)NCCO)C(=O)N2CCC[C@H]2COC1=O,111*,0,2,·,·,10,·,E coli Lon conf=-7
CCCN1CNC(=S)N(c2cc(C)ccc2C)C1,-5,13*,2,-1,-3,-1,-0.1,
OC(c1ccc(F)c(F)c1)c1nc(-c2cccc(F)c2)cs1 (stereo unspecified),-14,·,·,·,·,·,·,
CCOc1cc(C2C(C#N)=C(N)OC(C)=C2C(C)=O)cc(Br)c1O (stereo unspecified),24*,26*,47,138*,115*,88*,-0.1,E coli Lon conf=13
CCOC(=O)c1cc2c(ccn2C)n1CC(=O)N1CCC(Cc2ccccc2)CC1,20*,-6,0,2,8,27,·,E coli Lon conf=10
COc1ccc(NC(=O)NS(=O)(=O)c2ccc(C)cc2)cn1,87*,77*,104*,·,·,·,-0.13,E coli Lon conf=28*
CC(C)NC(=O)N(C)C[C@H]1Oc2ccc(NS(=O)(=O)c3cn(C)cn3)cc2C(=O)N([C@H](C)CO)C[C@@H]1C,-3,29*,22,·,·,1,-0.11,
CC(=O)O/N=C(\N)c1ccc(-c2csnn2)cc1,4,3,0,4,2,0,·,
CC(C)NS(=O)(=O)c1ccc(OCC(=O)Nc2cccc(F)c2)cc1,-8,-4,-1,2,3,2,·,
COc1cc2c3nnc(-c4ccc(F)cc4)c-3cn(Cc3ccc(C)cc3)c2cc1OC,-3,13*,4,-16,13,-4,-0.06,
COc1ccc(Nc2nc3ccccc3nc2-n2nc(C)cc2C)cc1,-8,43*,14,0,-3,0,-0.16,
Cc1nnc(NC(=O)c2ccc3c(c2)NC(=O)CS3)s1,25*,18*,0,-3,-6,-4,-0.13,E coli Lon conf=-6
CCCCOc1ccc(/C=C2/Sc3ccccc3C2=O)cc1,-16,13*,0,5,-1,0,-0.12,
COc1ccc2nc3ccccc3[n+]([O-])c2c1,194*,39*,50,·,·,·,-0.14,E coli Lon conf=138*
COC1OC2COC(c3ccccc3)OC2C(O)C1NC(=O)c1ccccc1 (stereo unspecified),0,4,-2,·,·,·,·,
